The record followed here is PubChem BioAssay (NCATS).

Results filed as inconclusive are left out. Active and inactive are the calls of the source. Calls come from the whole dose curve; as a rule, active = well fitted cell-killing curve with a large enough effect; inconclusive = small, poorly fitted or top-dose-only effect, or effect the other way; inactive = no such curve, though single readings can be large or run the other way.
Potency is the fitted concentration of half-maximal effect.

The assay can be described thus: Viability qHTS for spleen associated tyrosine kinase inhibitor (SYKi) drug resistant MV4-11 cells (AID 1963824). Note: nearly all actives have a fitted effect of over 35% in size. The settings on record: SYKi-resistant MV4-11 viability, CellTiter-Glo, 72 h; series mostly up to 45 µM. Summed up:
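SYK inhibitor-resistant MV4-11 AML cells, 500 per well, added to predispensed compounds and incubated 72 hr at 37 C, 5% CO2. Viability measured by CellTiter-Glo luminescence after 10 min at room temperature.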
As for `CC(=O)Nc1nc(C)c(-c2nc(N3CCCC(O)C3)no2)s1` (stereo unspecified), the Potency was 16.4 µM (active).
The value for `COC(=O)C1=CO[C@@H](O[C@@H]2O[C@H](CO)[C@@H](O)[C@H](O)[C@H]2O)/C(=C\CO)[C@@H]1CC(=O)OCCc1ccc(O)cc1` was “inactive”.
For `Cc1cccc(C)c1OCc1cc(C(=O)N2CCC(c3ccncc3)CC2)no1` the value was 9.2 µM (active); for `C=C1CC[C@@H]2[C@](C)(CO)[C@H](O)CC[C@@]2(C)[C@@H]1C/C=C1/C(=O)OCC1O` (stereo partly specified), 3.26 µM (active).
For `C[C@@H]1O[C@@H](O[C@H]2[C@H](O[C@H]3CC[C@@]4(C)C(CC[C@]5(C)C4CC=C4[C@@H]6CC(C)(C)CC[C@]6(C(=O)O)CC[C@]45C)[C@]3(C)CO)OC[C@H](O)[C@@H]2O)[C@H](O)[C@H](O[C@@H]2OC[C@@H](O)[C@H](O)[C@H]2O)[C@H]1O` (stereo partly specified) the value was 4.91 µM (active).
With `N#Cc1ccc2c(c1)CCN(CCC1CCC(NC(=O)c3ccnc4ccccc34)CC1)C2` (stereo unspecified), the Potency was 10.3 µM (active).
For `COC(=O)C#Cc1ccc([N+](=O)[O-])cc1` the value was 2.59 µM (active); for `CCNC(=O)N1CCN(CCCC(c2ccc(F)cc2)c2ccc(F)cc2)CC1`, 18.8 µM (active); for `CC(C)(C[C@@](O)(Cc1cc2ccncc2[nH]1)C(F)(F)F)c1cc(F)ccc1O`, 2.31 µM (active).
As to `O=C(/C=C/n1cnc(-c2cc(C(F)(F)F)cc(C(F)(F)F)c2)n1)NNc1cnccn1`, the Potency was 1.46 µM (active).
The value for `COc1cccc(CN(C(=O)CC(C)(C)C)C2CC(C(=O)N3CCNCC3)N(Cc3ccc4c(c3)OCO4)C2)c1` (stereo unspecified) was 16.4 µM (active).
